What all share (assay): NCI-60 one-dose screen, 48 h (100 = growth as untreated, 0 = no growth, -100 = all killed)
Holding throughout (settings): 10 µM unless noted

The test system of assay [1] is NCI-H23 lung.
Assay [2] deals with NCI-H226 lung.
The test system of assay [3] is NCI-H322M lung.
The test system of assay [4] is HOP-62 NSCLC.
In assay [5] the test system is NCI-H460 lung.
Assay [6] deals with HOP-92 NSCLC.
The subject of assay [7] is NCI-H522 lung.
The test system of assay [8] is A549/ATCC NSCLC.
The subject of assay [9] is 786-0 renal.
Assay [10] deals with COLO 205 colon.

Each structure is given as a SMILES string. About 83,000 compounds went through this panel and 20% of them were active in at least one assay; those are over-represented in the sample as a whole.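 96-well plates, one dose, 48 hours. Percent growth reported; active if below 10.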 A number with no mark means an inactive call. Active and inactive are the calls of the source.

Regarding `O=S(=O)(NCCCNc1nccc(-c2c(-c3cccc(O)c3)nc3occn23)n1)c1ccc(Cl)cc1`, the growth in assay [1] is 94.6%; in assay [2], 108%; in [3], 103%; in assay [4], 114%; in assay [5], 92.5%; in [6], 96.6%. In addition, the growth in assay [7] was 87.6%; in assay [8], 90.5%; in assay [9], 102%; in assay [10] it was 27.7%.

Regarding `CCN1C(=O)N(CC)C2Nn3c(s/c(=C\c4ccc(OC)cc4)c3=O)=NC21` (stereo not given), the growth is 76.3% in assay [1]; 85.1% in [2]; 82.6% in assay [3]; 55.8% in [4]; 32.2% in assay [5]; 75.4% in assay [6]. Moreover, the growth in assay [7] was 12.2%; in assay [8], 50.7%; in assay [9], 34.6%; in assay [10] it was 31.7%.

On to `COc1ccc(C(=O)NNc2nc(Cl)nc(N3CCN(C(c4ccccc4)c4ccccc4)CC3)n2)cc1`, for which the growth is 3.63% (active) in assay [1]; 90.1% in assay [2]; 57.6% in assay [3]; 86.5% in [4]; 101% in [5]; 74% in [6]. For the same compound, the growth is -33% (active) in assay [7], 92.6% in [8], 69.1% in assay [9] and 60.5% in [10].

Turning to `Cc1ccc(-n2cc(-c3ccccc3)c3c2N=NN2CCN=C32)cc1`, the growth in [1] was 93.1%; in [2], 82.3%; in [3], 97.4%; in assay [4], 97.4%; in [5], 104%; in [6] it was 102%. For the same compound, the growth in assay [7] was 90.2%; in assay [8], 105%; in assay [9], 99.3%; in assay [10], 120%.

As to `CN1CCC(=C(c2ccccc2)c2ccccc2)C(c2ccccc2)C1` (stereo not given), the growth is 88.1% in [1]; 96.3% in [2]; 96.7% in assay [3]; 101% in assay [4]; 103% in assay [5]; 82.8% in assay [6]. Also, the growth in assay [7] is 85.2%; in assay [8], 90.8%; in assay [9], 95.1%; in [10], 83%.

As for `O=C(NCCNc1nccc(-c2c(-c3cccc(F)c3)nc3sccn23)n1)c1ccc(Cl)cc1`, the growth in assay [1] was 73.5%; in assay [2], 51.2%; in assay [3] it was 66.3%; in assay [4] it was 91.9%; in assay [5], 35.8%; in assay [6], 87.1%. The growth in [7] is 68.4%; in assay [8] it was 34.8%; in assay [9], 54.6%; in [10], 29.8%.

Consider `C=C(C)[C@@H]1CC[C@]2(C(=O)N3CCN(C)CC3)CC[C@]3(C)[C@H](CC[C@@H]4[C@@]5(C)C/C(=C/c6cccnc6)C(=O)C(C)(C)[C@@H]5CC[C@]43C)[C@@H]12`, for which the growth in assay [1] was 78.5%; in assay [2] it was 72.7%; in [3], 107%; in assay [4], 88.4%; in [5], 44.3%; in assay [6] it was 52.8%. Moreover, the growth in assay [7] was 59%; in [8], 49.4%; in [9], 75.7%; in assay [10], 65%.

Take `CC(=O)[C@@H]1CC[C@]2(C(N)=O)CC[C@]3(C)[C@H](CC[C@@H]4[C@@]5(C)CCCNC(C)(C)[C@@H]5CC[C@]43C)[C@@H]12`: the growth in assay [1] was 93.7%; in [2] it was 99.6%; in assay [3], 96.3%; in [4] it was 98.3%; in [5], 86.2%; in [6], 81.7%. For the same compound, the growth in [7] was 107%; in [8], 83.3%; in assay [9], 88.9%; in assay [10], 86.6%.

In the case of `COc1cc(C2C3=C(COC3=O)N(CCO)c3cc4c(cc32)OCO4)cc(OC)c1OC` (stereo not given), the growth was 12.2% in assay [1]; 6.36% (active) in [2]; 50.3% in [3]; 12.6% in assay [4]; -54.3% (active) in [5]; 52.1% in [6]. Besides, the growth in assay [7] was -13% (active); in assay [8], 30.8%; in [9] it was 9.85% (active); in [10], -84.3% (active).

Regarding `O=[N+]([O-])c1cc(Br)c2cccc3c2c1CC3`, the growth was 106% in [1]; 103% in assay [2]; 106% in assay [3]; 118% in [4]; 106% in assay [5]; 97.1% in assay [6]. Moreover, the growth is 108% in assay [7], 98.5% in assay [8], 96.5% in [9] and 118% in [10].

As to `CCN1Cc2nc3sc(C)c(C)c3c(=O)n2C=C1C`, the growth is 46.8% in [1]; 77.8% in [2]; 69% in [3]; 32.6% in [4]; 115% in assay [5]; -14.7% (active) in assay [6]. In addition, the growth in assay [7] is 38.5%; in assay [8], 86.8%; in assay [9], 16.8%; in assay [10] it was 111%.

Regarding `Cc1cc(C(=O)/C=C/c2ccc[nH]2)ccc1-n1ccc(C(F)(F)F)n1`, the growth in assay [1] is 89.5%; in assay [2], 89.8%; in [3] it was 97.5%; in [4], 106%; in [5], 98.9%; in [6], 104%. In addition, the growth was -9.61% (active) in assay [7], 84.9% in assay [8], 48.7% in assay [9] and 115% in [10].

For the origin of these results see PubChem BioAssay (NCI).
